The record followed here is ChEMBL document CHEMBL3988442, “University of Dundee, Small-Polar-MMV Screening Library” (2021).

The assay deals with AMP-activated protein kinase, AMPK (Homo sapiens) (UniProt P54646+O43741+P54619+Q9UGJ0+Q9Y478+Q13131+Q9UGI9). The assay is described as follows: AMP-dependent Kinase enzyme assay. An in vitro enzyme assay that detects ADP turnover that is directly proportional to AMPK activity. This uses naive AMPK that is activated during the assay with MK-8722. The assay is classed as functional. On the set-up: scale not given: direction of the effect not stated beside the values. The conditions noted are these: 30 µM.
`CN(C)c1ncccc1N(C)C(=O)Cn1cc(-c2ccccc2)nn1`: the Percent Effect was -17.2%.

In the case of `CC(NC(=O)NCc1cccnc1N(C)C)c1ccc(F)cc1` (stereo not given), the Percent Effect is -7.51%.

As to `CC(C)c1nc(CC(=O)Nc2cnccc2O)cs1`, the Percent Effect was -1.17%.

`CC(C)Cc1cc(CNC(=O)c2cccc3c2NCCC3)no1`: the Percent Effect is 1.24%.

Regarding `Cc1ccc(CCCC(=O)N2CC(=O)Nc3cccnc32)s1`, the Percent Effect came out at 2.25%.

With `Cc1nc(CN2CCc3ccc(S(N)(=O)=O)cc32)oc1C`, the Percent Effect was -7.39%.

Consider `CN(C)c1ncccc1CNC(=O)CCNc1ncccn1`, for which the Percent Effect was -6.85%.

Take `Cc1cc(NC(=O)Cn2ccc(=O)c3ccccc32)[nH]n1`: the Percent Effect was -3.42%.

On to `CCCN1CCN(S(=O)(=O)c2ccccc2OC)[C@H]2CS(=O)(=O)C[C@H]21`, for which the Percent Effect worked out at 2.61%.

As to `O=C(CCN1CCOCC1)Nc1cccc(CNCc2ccsc2)c1`, the Percent Effect is -5.46%.

`Cc1ccc(C)c(CN(CC(N)=O)C(C)C)c1`: the Percent Effect was -8.2%.

For `NC(=O)COc1ccc(CN2CCC(O)(CN3CCCCC3)C2)cc1Cl` (stereo not given), the Percent Effect amounted to 2.63%.

Turning to `CC1CN(c2ncnc3sccc23)CCN1c1nccs1` (stereo not given), the Percent Effect came out at 16.9%.

Turning to `CNCC(=O)NC1CC(C)(C)Cc2nc(C(C)(C)C)ncc21` (stereo not given), the Percent Effect is -7.88%.

For `CC1(C)O[C@@](C)([C@H]2CC3(CCN(c4ncccn4)CC3)CO2)CC[C@@H]1O`, the Percent Effect is 7.88%.

Consider `CCSc1cccc(NCc2cccnc2)c1`, for which the Percent Effect is -1.67%.

`CN(C)c1cc(CNC(=O)C2COc3ccccc3O2)ccn1` (stereo not given): the Percent Effect turned out to be 0.412%.

`CC(C)NC(=O)CN(C)C(=O)c1csc(Cc2ccccc2F)n1`: the Percent Effect was 5.04%.

Consider `COc1cc(Cl)cc(CN2CCCC(N3CCOCC3)C2)c1OC` (stereo not given), for which the Percent Effect was 4.12%.

In the case of `CCc1cnc(CNC(=O)NCCc2ccc(O)cc2)s1`, the Percent Effect was found to be 47.9%.

Regarding `O=C1CCCCCN1Cc1cccc(OC(F)F)c1`, the Percent Effect was found to be 3.82%.

Consider `CS(=O)(=O)c1ccc(Cl)c(C(=O)NCCC2=CCCCC2)c1`, for which the Percent Effect is -0.566%.

In the case of `Cc1cnn(CCNCC(=O)N2CCN(c3ccccc3)CC2)c1`, the Percent Effect was -5.8%.

As to `CN(C)Cc1cn(-c2ccccc2C(=O)NCCC2CCCN2C)cn1` (stereo not given), the Percent Effect is -16.8%.

Regarding `CCc1nnc(CNC(=O)CCC2CCCN(C)C2)s1` (stereo not given), the Percent Effect was -1.32%.

On to `CSc1ccc(NC(=O)Cn2cc(NC(C)=O)cn2)cc1`, for which the Percent Effect is -11.9%.

In the case of `CCC(C)NC(=O)Nc1cccc(OC)c1` (stereo not given), the Percent Effect was -9.8%.

Consider `CN1CC(c2ccccc2)CC2(CCN(Cc3ncc[nH]3)CC2)C1` (stereo not given), for which the Percent Effect is -6.61%.

For the molecule `O=C(NCCn1ccnc1)C1COCC(=O)N1Cc1ccccc1` (stereo not given), the Percent Effect turned out to be 5.07%.

On to `CC(C)[C@H](N)C(=O)N1CCCC(C2=Nc3ccccc3S(=O)(=O)N2)C1` (stereo not given in full), for which the Percent Effect worked out at 7.27%.

As to `Cc1cn[nH]c1C1COCCN1Cc1ccsc1` (stereo not given), the Percent Effect worked out at 14.3%.

Take `Cc1noc(C(C)N2CCN(Cc3noc(C4CC4)n3)CC2)n1` (stereo not given): the Percent Effect worked out at 3.22%.

With `COc1cc(-c2cccc3c2OC(CN)C3)cc(OC)c1OC` (stereo not given), the Percent Effect was -5.11%.

Turning to `O=C(CCn1ccnc1)N1CCCC(n2cncn2)C1` (stereo not given), the Percent Effect was determined as 11.8%.

As for `Cc1nc(CC(C)C)cc(C(=O)N2C[C@@H](CN(C)C)[C@@H](CO)C2)n1`, the Percent Effect is -4.49%.

`CC(C#N)NS(=O)(=O)c1cccc(C(C)C)c1` (stereo not given): the Percent Effect was 0.482%.

In the case of `CN(C)C(=O)Cn1cnc2c(Br)cccc2c1=O`, the Percent Effect was -4.74%.

As for `Cc1cc(C(=O)N2CCNC(=O)C2)c(C)n1CC(F)(F)F`, the Percent Effect was found to be 1.02%.

Regarding `CN1CCC(Nc2ccc(Cl)cc2OCC(F)(F)F)C1=O` (stereo not given), the Percent Effect is -3.53%.

Turning to `c1ccc(CCN2CCN(C3CCOC4(CCOCC4)C3)CC2)cc1` (stereo not given), the Percent Effect is -8.46%.
